Experimental data from PubChem BioAssay (NCI).
The panel holds about 79,000 compounds, 15% with a hit somewhere; the sample as a whole holds those more often. Active and inactive are the calls of the source. Rule as the data show it: active = growth inhibition above about 70%; inactive = the rest.

Assays:
[1] = NCI Yeast Anticancer Drug Screen. Data for the rad52 strain (AID 147);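 also: 0% = growth of vehicle-treated control cultures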; conditions: S. cerevisiae rad52 mutant growth inhibition, active compounds read high
Summary of the method: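 Screen used a yeast mutant impaired in DNA repair. After compound exposure, growth was measured. Values reflect inhibition compared with vehicle-treated cells.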

[2] = NCI Yeast Anticancer Drug Screen. Data for the wt1 strain (AID 149);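 also: 0% = growth of vehicle-treated wt1 cultures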; conditions: S. cerevisiae wt1 strain (SPY 50644) growth inhibition, active compounds read high
Summary of the method: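 Measured: growth of wt1 yeast under compound versus vehicle treatment, reported as inhibition.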

[3] = NCI Yeast Anticancer Drug Screen. Data for the rad50EPP+ strain (AID 151);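 also: 0% = growth of vehicle-treated control cultures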; conditions: S. cerevisiae rad50 mutant strain, active compounds read high
Summary of the method: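 Exposing the rad50EPP+ strain to each compound, growth was compared with vehicle-only cultures to give inhibition.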

[4] = NCI Yeast Anticancer Drug Screen. Data for the mgt1 strain (AID 153); conditions: S. cerevisiae mgt1 mutant growth inhibition, active compounds read high
Summary of the method: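 Genetically defined yeast (mgt1) treated with compound; inhibition of growth expressed against vehicle-treated controls.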

[5] = NCI Yeast Anticancer Drug Screen. Data for the rad50 strain (AID 155);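 also: 0% = growth of vehicle-only cultures of the same strain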; conditions: S. cerevisiae rad50 strain growth inhibition, active compounds read high
Summary of the method: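 Growth of the mutant yeast was measured after compound exposure and referenced to vehicle-treated cultures.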

[6] = NCI Yeast Anticancer Drug Screen. Data for the mec2-1 strain (AID 157); conditions: S. cerevisiae mec2-1 strain, active compounds read high
Summary of the method: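 Readout is yeast growth inhibition, normalised to vehicle-treated controls, in the mec2-1 strain exposed to compound.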

Measured: growth inhibition

O=C(CC(C(=O)O)N1CCOCC1)c1ccccc1 (stereo not given)
inactive: [1]; at 1.2 µM -1% | [1]; at 3.7 µM -2% | [1]; at 11.0 µM 0% | [1]; at 33.0 µM 32% | [2]; at 1.2 µM -1% | [2]; at 3.7 µM -2% | [2]; at 11.0 µM 0% | [2]; at 33.0 µM 12% | [2]; at 100.0 µM 47% | [3]; at 1.2 µM -2% | [3]; at 3.7 µM -1% | [3]; at 11.0 µM 2% | [3]; at 33.0 µM 12% | [3]; at 100.0 µM 43% | [4]; at 1.2 µM -3% | [4]; at 3.7 µM -3% | [4]; at 11.0 µM 1% | [4]; at 33.0 µM 33% | [4]; at 100.0 µM 65% | [5]; at 1.2 µM -3% | [5]; at 3.7 µM 1% | [5]; at 5.0 µM (retest, dose inferred, filed as 0.5) 13% | [5]; at 11.0 µM 2% | [5]; at 33.0 µM 36% | [5]; at 50.0 µM (retest, dose inferred, filed as 5.0) 65% | [5]; at 50.0 µM 49% | [6]; at 1.2 µM -6% | [6]; at 3.7 µM -11%
active: [1]; at 100.0 µM 73% | [5]; at 100.0 µM 77%
